The structures appear in SMILES notation. Several values for one entry are separate records, joined by “and”; a condition that tells them apart may be missing. Identical values can stand only once. Out of some 420,000 compounds screened, about 64,000 (15%) were called active. Inconclusive results (about 27%) are left out. Calls come from the whole dose curve; as a rule, active = well fitted inhibition curve with a large enough effect; inconclusive = small, poorly fitted or top-dose-only effect; inactive = flat fitted curve, though single readings scatter. These entries were drawn from the full list. A call without a number means that no potency is given here.
Potency is the fitted concentration of half-maximal effect.

A short description of this experiment: qHTS for Inhibitors of human tyrosyl-DNA phosphodiesterase 1 (TDP1): qHTS in cells in absence of CPT. Note: nearly all actives have a fitted effect of over 55% in size. Particulars: DT40 Tdp1-/- hTDP1 cells, no CPT, ATP luminescence, 48 h; activity change, negative = growth inhibition: at 46.2 µM (top of the series). In short, it runs like this: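 Chicken DT40 Tdp1-/- cells complemented with human TDP1, screened without camptothecin (DMSO vehicle only), 400 cells/well. Compounds pin-transferred, cells incubated at 37 °C for at least 48 hr. Growth read as ATP-dependent luminescence (CellTiter-Glo, 30 min at RT).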
On the technique in general: Quantitative high-throughput screening tests each substance at several concentrations.
Take `O=C(NCCCc1ccccc1)C1CCC(CNc2c(N3CCCCC3)c(=O)c2=O)CC1` (centres undefined): the Potency entry was “inactive”.

On to `Cc1cc(C)c2[nH]c(=O)c(C(c3nnnn3Cc3ccc4c(c3)OCO4)N3CCCC3)cc2c1` (centres undefined), for which the Potency is 2.31 µM (active). The result for `COCCNC(=O)c1ccccc1NS(=O)(=O)c1ccc(C)c([N+](=O)[O-])c1` reads “inactive”. In the case of `O=C(N/N=C/c1cc2c(cc1Br)OCO2)C1COc2ccccc2O1` (centres undefined), the Potency entry was “inactive”. As to `COc1cccc(C(=O)Nc2nnc(S(=O)(=O)N(C)c3ccccc3)s2)c1`, the Potency entry is “inactive”.

For `COc1cc(OC)cc(C(=O)Nc2ccc(-c3nc4ccccc4o3)c(O)c2)c1`, the Potency is 16.4 µM (active). The result for `Cc1cccc(-c2noc(CCC(=O)NC3CCCC3)n2)c1` reads “inactive”. `CC(C)C(C)(C#N)NC(=O)CSc1nc2scc(-c3ccccc3)c2c(=O)[nH]1` (centres undefined): the Potency entry is “inactive”. The result for `Cc1ccc(S(=O)(=O)N2CCCCC2)cc1NC(=O)CCNC(=O)c1ccccc1Cl` reads “inactive”; that for `COCCOC(=O)C1=C(C)Nc2nc(C)nn2C1c1ccccc1` (centres undefined), “inactive”; that for `c1ccc2cc3[nH]c(CN4CCCCC4)nc3cc2c1`, “inactive”. On to `Cc1cc(NC(=O)C(C)N2C(=O)c3ccccc3S2(=O)=O)no1` (centres undefined), for which the Potency entry is “inactive”. The result for `Cn1nccc1NC(=O)CC(CC(=O)O)c1ccccc1` (centres undefined) reads “inactive”.

Regarding `COc1cc(/C=C2\SC(=S)N(Nc3ncc(C(F)(F)F)cc3Cl)C2=O)cc(OC)c1OC`, the Potency result is “inactive”.

`CN(CC(=O)Nc1ccc(Cl)cc1)C(=O)CNC(=O)c1ccc2ccccc2c1`: the Potency result was “inactive”.

Consider `Cc1c2cnn(CC(=O)NCc3ccccn3)c(=O)c2c(C)n1Cc1ccc(Cl)cc1`, for which the Potency result is “inactive”. The result for `Cc1cccc(N=C2SC(C)CN2C(=O)CN2C(=O)NC3(CCCC3)C2=O)c1` (centres undefined) reads “inactive”. The result for `Oc1ccc(N=Nc2nccs2)c(O)c1` reads 20.6 µM (active); that for `O=C(NCCN1CCOCC1)c1c(F)c(F)c(F)c(F)c1F`, “inactive”; that for `C/C(=N\NC(=S)NCc1ccccc1)C1CCCCC1`, 6.51 µM (active).

With `Cc1nc2ccccc2c(C)c1C(=O)c1ccc(F)cc1`, the Potency result is “inactive”. The result for `CC(C)Oc1ccc(/C=N/NC(=O)c2nnn(-c3nonc3N)c2CN(C)C2CCCCC2)cc1` reads “inactive”.

Turning to `CC(C)CN(C(=O)Cn1c(=O)cnc2ccccc21)C1CCS(=O)(=O)C1` (centres undefined), the Potency result was “inactive”. The result for `Cc1ccc(OCC(=O)NCCCNC(=O)c2cccnc2)cc1C` reads “inactive”. The result for `Cc1ccc(C(=O)N/C(=C\c2cccs2)C(=O)NCCc2ccccn2)cc1C` reads “inactive”; that for `CCN(CC)c1ccc(C2C(C(N)=O)=C(C)Nc3nc(SCc4ccccc4)nn32)cc1` (centres undefined), “inactive”.

Take `CCOC(=O)N1CCC(NC(=O)CCc2ccccc2)CC1`: the Potency result was “inactive”. Then `COC(=O)[C@@H]1CC2=CC(=O)CC[C@]2(C)[C@@]23O[C@@H]2C[C@@]2(C)[C@@H](CC[C@@]24CCC(=O)O4)[C@H]13`, with “inactive”; and `Cc1ccc(-c2c[n+](=O)c3c(n2[O-])CCC3)cc1`, with “inactive”; and `COc1ccccc1-n1c(SCC(=O)O)nc2sc3c(c2c1=O)CCC3`, with “inactive”.

As to `O=C(NCc1cccnc1)c1nc(-c2cccs2)no1`, the Potency entry was “inactive”. Then `Cc1ccc(S(=O)(=O)N2CCN(C(=O)Cc3sc(C)nc3-c3ccc(F)cc3)CC2)c(C)c1`, with 18.4 µM (active); and `CSc1ccc(CNCCN2CCOCC2)cc1`, with “inactive”. As for `Cc1cc(C)c2c(Cn3ccnc3)cc(=O)oc2c1`, the Potency entry was “inactive”.

As to `O=C(CN(c1cccc(Cl)c1)S(=O)(=O)c1ccccc1)NN=C1CCCC1`, the Potency entry was “inactive”. Consider `COC(C)(C)[C@]12CC(O)(C(C)C)ON1[C@H]1CCCCC1N2O` (some centres undefined), for which the Potency entry is “inactive”.

Consider `O=C(Nc1cc2c3c(c1)CC(=O)N3CCC2)c1ccccc1F`, for which the Potency result is “inactive”.

Consider `Cc1[nH]nc(SCC(=O)NCC(C)C)c1[N+](=O)[O-]`, for which the Potency entry was “inactive”. Take `Cc1ccc(NS(=O)(=O)c2ccc(-c3ccc(=O)[nH]n3)o2)c(C)c1`: the Potency result is “inactive”. The result for `CC1(C(=O)NS(=O)(=O)c2cccc(OC(F)F)c2)CCN1C(=O)COc1ccc(Cl)cc1` (centres undefined) reads “inactive”; that for `Cc1ccc(OCCOCCOc2ccc(Br)cc2/C=N\NC(=O)c2ccncc2)cc1`, 18.4 µM (active). For `COc1ccc(C2CC(c3cccs3)=NN2C(=O)CCC(=O)O)cc1OC` (centres undefined), the Potency entry is “inactive”. As for `COC(=O)c1ccc([C@@H](O)[C@H](C)C(=O)CC(=O)OC(C)(C)C)cc1`, the Potency result is “inactive”. In the case of `Cc1ccc(S(=O)(=O)N2CCN(S(=O)(=O)N3CCOCC3)CC2)cc1`, the Potency result was “inactive”. Then `O=C(c1cccnc1)N(Cc1ccccc1)C(=O)c1cccnc1`, with “inactive”; and `Cc1ccn2c(=O)c(C(=O)NCCC3=CCCCC3)c(O)nc2c1`, with 20.6 µM (active). For the compound `COCCCn1c(C(=O)NC2CCCCC2)cc2c(=O)n3cccc(C)c3nc21`, the Potency was 16.4 µM (active). Consider `Cc1ccc(C(=O)Cn2cc([N+](=O)[O-])nc2C)cc1`, for which the Potency entry is “inactive”. The result for `CC(C)(C(=O)N1CCC1(C)C(=O)NS(=O)(=O)c1ccc(Br)cc1)c1ccccc1` (centres undefined) reads “inactive”; that for `COc1cccc(NC(=S)NCc2ccco2)c1`, “inactive”; that for `CCn1cc(CN2CCC(C(=O)Nc3cccc(-c4cccc(Cl)c4)c3)CC2)c(C)n1`, 4.61 µM (active). Then `Cc1nc2cnc(Nc3ccccc3)nc2n(C[C@H]2CCCO2)c1=O`, with “inactive”.

Consider `CCOn1c(SC(C)C)nc2ccccc2c1=O`, for which the Potency entry is “inactive”. Then `Cn1nc(-c2ccccc2)c(CSc2cccc(Cl)c2)c1Cl`, with 18.4 µM (active); and `CN(CC(=O)NNC(=O)CNC(=O)c1ccccc1Cl)S(=O)(=O)c1ccc(Cl)cc1`, with “inactive”. As to `COc1cccc(CNC(=O)c2cccnc2Sc2ccc(Cl)cc2)c1`, the Potency entry was “inactive”. Then `OCC1(CCOc2ccccc2)CCN(Cc2cn[nH]c2-c2ccccc2)CC1`, with “inactive”; and `COc1ccc(S(=O)(=O)NCCc2cc3ccc(C)c(C)c3[nH]c2=O)cc1`, with 8.2 µM (active) and 23.1 µM (active). For `Cc1cc(NC(=O)CN2C(=O)NC(CCc3ccccc3)C2=O)no1` (centres undefined), the Potency entry is “inactive”.

In the case of `Cc1oc2ncnc(N3CCCCC3)c2c1C(=O)N1CCN(c2cccc(Cl)c2)CC1`, the Potency is 16.4 µM (active). Regarding `CCSc1nnc(NC(=O)Cc2ccccc2OC)s1`, the Potency entry is “inactive”. With `C=C(C)CSc1nnc(-c2ccc(C)cc2)n1N`, the Potency entry was “inactive”. Regarding `CCNC(=O)c1cc2n(n1)CCCN(Cc1ccc(C)cc1)C2=O`, the Potency entry is “inactive”.

`CCCC(=O)N1c2ccc(-c3csc(N)n3)cc2CC1C` (centres undefined): the Potency result was “inactive”. The result for `CC1(c2ccc(Cl)cc2)NC(=O)N(CC(=O)c2ccc3c(c2)OCO3)C1=O` (centres undefined) reads “inactive”; that for `O=C(Nc1nnc(C2CC2)s1)c1ccccn1`, 16.4 µM (active). `CN(C)c1ccc(NC(=O)c2ccncc2)c2ccccc12`: the Potency entry is “inactive”.

On to `CN(C)c1nc(N)nc(CSc2ccccn2)n1`, for which the Potency result is “inactive”. Turning to `CCOc1ccc(C2c3[nH]c4ccccc4c3CCN2Cc2cn(CC)nc2C)cc1` (centres undefined), the Potency entry was “inactive”.

Source of the values: PubChem BioAssay AID686978 (National Center for Advancing Translational Sciences (NCATS), 2013).
